From PubChem BioAssay (NCATS) come the findings set out here.

Assay [1] in a line: qHTS for inhibitors of adenylyl cyclases using a fission yeast platform: a pilot screen against the NCATS LOPAC library (AID 1347410).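 Further: plate controls were DMSO vehicle for no effect and DPI positive control for full effect.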 In short, it runs like this:
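GFP from fbp1-GFP reporter, read by Acumen laser cytometry, indicates AC inhibition in fission yeast expressing AC9, GNAS and PDE4D2. Cells grown 18 h in the dark at 30C with compounds, final up to 57 uM.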

The nature of assay [2]: Validation qHTS assay for inhibitors of Activation Induced Cytidine Deaminase (AID): UDG Counterscreen signal (AID 1347427). Further: 0% is about no effect. In short, it runs like this:
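Counterscreen read of UDG activity (2 U/mL, 4/3x) in the FRET deamination format with AID (1 uM, 4/3x), DJC20/DJC23 substrates (250 nM, 4x), 4 h at room temperature. NaOH stop, fluorescence at 560 ex/665 em.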
For orientation: Quantitative high-throughput screening tests each substance at several concentrations.

The target in assay [3] is Single-stranded DNA cytosine deaminase (Homo sapiens) (UniProt Q9GZX7). The assay can be described thus: Validation qHTS assay for inhibitors of Activation Induced Cytidine Deaminase (AID): AID signal (AID 1347429). Further: on the % scale 0 is the no-effect control and ±100 the full control effect. The method, boiled down:
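In this coupled qHTS, AID deaminates a FRET-labelled ssDNA substrate in the presence of UDG over 4 hr at room temperature. Compounds span up to 114 uM final.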

Assay [4] is described as follows: Primary qHTS for inhibitors of La Crosse Virus (LACV) - induced cell death in SH-SY5Y cells (AID 1508616). Further: potency means the concentration at half of the fitted maximal effect. In short, it runs like this: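 Readout was luminescence from ATPLite 1step added after a 6-day LACV infection (0.01 MOI) of SH-SY5Y cells that had received pin-transferred compound 24 hr after seeding.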
For assay [5], the target named is Calcium and integrin-binding protein 1 (Homo sapiens) (UniProt Q99828). In words: Validation qHTS for Identification of Calcium Integrin Binding protein 1 (CIB1) Competitor (AID 1508618). Further: on the % scale 0 is the no-effect control and ±100 the full control effect. In short, it runs like this:
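In this qHTS validation, the LOPAC set (up to 114 uM) was tested for blocking CIB1 binding to a fluorescein-tagged alphaIIb peptide, with FP detection at 480/540 nm.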

Assay [6] in a line: Primary qHTS for small molecule stabilizers of the endoplasmic reticulum resident proteome: Secreted ER Calcium Modulated Protein (SERCaMP) assay (AID 1508630). Further: potency means the concentration at half of the fitted maximal effect. In short, it runs like this: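 GLuc-SERCaMP-expressing SH-SY5Y cells, pretreated 16 h with compound, are challenged with thapsigargin to empty ER calcium stores; after 4 h, coelenterazine is added directly to the medium and luminescence is imaged.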

Assay [7] has as its target Papain (Carica papaya) (UniProt P00784). The assay can be described thus: Primary qHTS assay for inhibitors of the protease papain (AID 1645873).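 Further: papain turnover of Z-FR-AMC read as the AMC fluorescence gain over 10 min.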 Further: potency means the concentration at half of the fitted maximal effect.
A short description of assay [8]: Cell Viability qHTS for small molecule stabilizers of the endoplasmic reticulum resident proteome (AID 1508629).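 Further: human SH-SY5Y neuroblastoma cells carrying the GLuc-SERCaMP reporter; compound exposure about 46 h in total before the viability read; on the % scale 0 is the no-effect control and ±100 the full control effect.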 Particulars: cell viability counter-screen, 100 nM thapsigargin for final 4 h.
The nature of assay [9]: Counterscreen qHTS for small molecule stabilizers of the endoplasmic reticulum resident proteome: GLuc-NoTag assay (AID 1508627).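 Further: SH-SY5Y cells given compound then 100 nM thapsigargin to empty ER calcium; series mostly up to about 76 µM; 0% = thapsigargin alone and -100% = DMSO vehicle control.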 In short, it runs like this:
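SH-SY5Y cells stably expressing constitutively secreted GLuc (no SERCaMP tag) were pre-incubated 5 h, treated with compound for 19 h, then 100 nM thapsigargin for 4 h at 37C; medium GLuc read by coelenterazine luminescence.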
In general terms: Counterscreens check selectivity or assay interference.

Assay [10] in a line: Confirmatory qHTS for small molecule stabilizers of the endoplasmic reticulum resident proteome: Secreted ER Calcium Modulated Protein (SERCaMP) assay (AID 1508628).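 Further: SH-SY5Y cells given compound 16 h then thapsigargin 100 nM for 4 h; series mostly up to about 76 µM; on the % scale 0 is the no-effect control and ±100 the full control effect; nearly all actives have a fitted effect of over 40% in size.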 In short, it runs like this: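 We seeded SH-SY5Y-GLuc-SERCaMP cells, added compounds (three concentrations in the primary run, eleven up to 76.6 uM in confirmation), incubated 16 h, depleted ER calcium with thapsigargin, and read luciferase 4 h later.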

A short description of assay [11]: Primary qHTS for inhibitors of nuclear receptor binding SET domain protein 2 (NSD2) in an isogenic RCH-ACV NSD2 p.E1099K mutant (9B) (AID 1645876). Further: potency means the concentration at half of the fitted maximal effect; nearly all actives have a fitted effect of over 70% in size.

Unmarked numbers belong to inactive results. Records with an inconclusive call do not appear. Active and inactive are the calls of the source. The call rests on the fitted dose curve; in most records, active means well fitted curve in the direction sought with a large enough effect; inconclusive means small, poorly fitted or top-dose-only effect, or another doubt; inactive means no such curve, though single readings can be large; an effect the other way counts as inactive or inconclusive.

Papain (Carica papaya), sequence (P00784 whole entry, looked up): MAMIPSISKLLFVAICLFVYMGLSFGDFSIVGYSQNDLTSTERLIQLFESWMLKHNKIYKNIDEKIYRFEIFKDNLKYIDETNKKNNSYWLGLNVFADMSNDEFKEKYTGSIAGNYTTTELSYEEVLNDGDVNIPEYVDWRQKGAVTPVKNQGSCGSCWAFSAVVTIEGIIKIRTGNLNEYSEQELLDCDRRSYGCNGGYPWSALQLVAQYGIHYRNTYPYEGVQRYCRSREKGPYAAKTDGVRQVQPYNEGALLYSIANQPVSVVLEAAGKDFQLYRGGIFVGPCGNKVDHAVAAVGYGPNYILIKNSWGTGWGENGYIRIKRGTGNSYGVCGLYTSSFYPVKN
Calcium and integrin-binding protein 1 (Homo sapiens), sequence (Q99828 whole entry, looked up): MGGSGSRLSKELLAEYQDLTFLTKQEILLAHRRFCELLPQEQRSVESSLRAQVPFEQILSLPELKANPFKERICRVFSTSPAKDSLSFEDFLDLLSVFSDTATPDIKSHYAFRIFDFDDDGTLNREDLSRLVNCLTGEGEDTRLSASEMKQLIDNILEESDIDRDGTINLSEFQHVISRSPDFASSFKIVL
Single-stranded DNA cytosine deaminase (Homo sapiens), sequence (Q9GZX7 whole entry, looked up): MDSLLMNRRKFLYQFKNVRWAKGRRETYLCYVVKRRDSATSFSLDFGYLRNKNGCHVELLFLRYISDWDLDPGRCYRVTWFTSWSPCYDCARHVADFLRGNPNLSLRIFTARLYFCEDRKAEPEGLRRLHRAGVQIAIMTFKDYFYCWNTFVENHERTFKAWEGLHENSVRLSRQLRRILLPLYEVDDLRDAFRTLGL

As to `COC(=O)C1=C(C)NC(C)=C([N+](=O)[O-])C1c1ccccc1C(F)(F)F` (configuration not stated), the compound was called inactive in assay [1]. The Potency entry in assay [2], in assay [3], in [4], in assay [5], in [6] and in assay [7] was “inactive” each time.
Turning to `N#C/C(=C\c1ccc(O)c(O)c1)C(=O)NCCc1ccccc1`, the outcome in [1] was inactive. Besides, the Potency entry in [2], in assay [3], in assay [4] and in assay [7] was “inactive” in each case.
Turning to `Nc1ccc(CCNc2ncnc3c2ncn3C2OC(CO)C(O)C2O)cc1` (configuration not stated), in [1], the compound was classed as inactive. The Potency entry in [2], in assay [3], in assay [4], in assay [6] and in [7] was “inactive” each time.
Take `Cc1cccc(C)c1OCC(N)C(C)C` (configuration not stated): in assay [1], the compound was classed as inactive. Besides, the Potency result in assay [2], in [3], in assay [4], in assay [5] and in assay [7] was “inactive” each time.
As for `CCCn1c(=O)c(C)cn2nc(N)nc12`, the outcome in assay [1] was inactive. Moreover, the Potency result in assay [2], in [3], in assay [4] and in [5] was “inactive” each time. The Potency in assay [7] was 28.2 µM (active).
As for `O=C1Nc2ccc(I)cc2/C1=C/c1cc(Br)c(O)c(Br)c1`, the outcome in assay [1] was inactive. In addition, the Potency entry in assay [2], in assay [3], in [4], in assay [5], in assay [6] and in [7] was “inactive” in each case.
As for `CC(=O)SC1CC2=CC(=O)CC[C@]2(C)C2CC[C@@]3(C)C(CC[C@@]34CCC(=O)O4)C12` (some centres not stated), in [1], the result was inactive. The Potency result in [2], in assay [3], in [4], in assay [5] and in [7] was “inactive” each time.
Consider `NC[C@@H]1O[C@H](c2ccccc2)Cc2c1ccc(O)c2O`, for which the call in [1] was inactive. Also, the Potency entry in assay [2], in [3], in [4], in assay [6] and in assay [7] was “inactive” each time.
In the case of `CC(N)=NCCCC[C@@H](N)C(=O)O`, the outcome in assay [1] was inactive. In addition, the Potency entry in assay [2], in assay [3], in assay [4], in [5] and in assay [7] was “inactive” each time.
For `O=C(N[C@@H](Cc1ccccc1)C(=O)CCl)OCc1ccccc1`, the result in assay [1] was inactive. Further, the Potency entry in [2], in assay [3] and in [6] was “inactive” in each case. The Potency in assay [4] is 1 µM (active); in [7], 15.8 µM (active).
As to `CCCn1c(=O)c2[nH]c(-c3ccc(S(=O)(=O)O)cc3)nc2n(CCC)c1=O`, the outcome in assay [1] was inactive. The Potency entry in assay [2], in assay [3], in assay [4], in assay [5] and in assay [6] was “inactive” in each case. Moreover, the Potency in [7] is 25.1 µM (active).
For `COc1ccccc1N1CCN(CCCCNC(=O)c2ccc3ccccc3c2)CC1`, the result in assay [1] was inactive. For the same compound, the Potency entry in assay [2], in [3], in assay [4], in assay [5], in assay [6] and in assay [7] was “inactive” throughout.
As to `OC1(c2ccc(Cl)cc2)CCN(Cc2c[nH]c3ccccc23)CC1`, in assay [1], the compound was classed as inactive. The Potency result in assay [2], in assay [3], in [4], in assay [5], in assay [6] and in assay [7] was “inactive” throughout.
With `Clc1nccc2c1ccc1ccccc12`, the call in assay [1] was inactive. The Potency entry in [2], in [3], in assay [4], in [6] and in [7] was “inactive” in each case.
Turning to `NC(=O)c1cc[n+](CC2=C(C(=O)O)N3C(=O)[C@@H](NC(=O)[C@@H](c4ccccc4)S(=O)(=O)[O-])[C@H]3SC2)cc1`, the compound was classed as inactive in assay [1]. In addition, the Potency entry in assay [2], in assay [3], in assay [4], in [6] and in assay [7] was “inactive” throughout.
For the compound `O=c1ccn([C@@H]2O[C@H](COP(=O)(O)OP(=O)(O)O)[C@@H](O)[C@H]2O)c(=O)[nH]1`, the compound was classed as inactive in [1]. Besides, the Potency entry in [2], in [3], in assay [4], in assay [5], in [6] and in assay [7] was “inactive” each time.
Turning to `CC(C)[C@@H]1CC[C@@H](C)C[C@@H]1P(=O)(c1ccccc1)c1ccccc1`, the result in assay [1] was inactive. Besides, the Potency entry in assay [2], in [3], in assay [4], in [5], in [6] and in assay [7] was “inactive” throughout.
As to `O=C(O)C1=CCCNC1`, the compound was classed as inactive in assay [1]. Moreover, the Potency entry in assay [2], in [3], in assay [4], in assay [5], in [6] and in [7] was “inactive” each time.
Regarding `CCCC[C@@]1(C2CCCC2)Cc2cc(OCC(=O)O)c(Cl)c(Cl)c2C1=O`, the call in assay [1] was inactive. The Potency result in assay [2], in assay [3], in assay [4] and in [6] was “inactive” in each case. The Potency in assay [7] was 25.1 µM (active).
Consider `C[C@@]1(C2CCCC2)Cc2cc(OCC(=O)O)c(Cl)c(Cl)c2C1=O`, for which, in [1], the compound was classed as inactive. In addition, the Potency entry in assay [2], in assay [3], in assay [4], in [6] and in assay [7] was “inactive” each time.
Turning to `NC(N)=NC(N)=Nc1cccc(Cl)c1`, in assay [1], the compound was classed as inactive. The Potency entry in assay [2], in [3], in assay [4], in assay [6] and in assay [7] was “inactive” in each case.
As for `O=c1[nH]c2ccccc2c2ccccc12`, the outcome in assay [1] was inactive. Moreover, the Potency entry in assay [2], in assay [3], in [4], in assay [5], in assay [6] and in assay [7] was “inactive” each time.
`Oc1cc2c(cc1O)C(c1ccccc1)CNCC2` (configuration not stated): in assay [1], the compound was classed as inactive. The Potency result in assay [2], in assay [3], in [4], in [5], in assay [6] and in assay [7] was “inactive” each time.
For `COc1cc(/C=C(\C#N)C(=O)c2ccc(O)c(O)c2)cc(I)c1O`, in assay [1], the result was inactive. The Potency entry in assay [3] and in assay [5] was “inactive” each time. Besides, the max response in assay [8] was 17.8%. Besides, the Potency in assay [6] is 11.2 µM (active).
For the compound `O=C1NC(=O)c2cc(Nc3ccccc3)c(Nc3ccccc3)cc21`, the call in [1] was inactive. The Potency result in assay [3], in assay [4] and in assay [7] was “inactive” in each case.
With `N#Cc1cc([N+](=O)[O-])c2sc(C(N)=O)[n+]([O-])c2c1`, the outcome in assay [1] was inactive. Further, the Potency entry in [2], in [3], in [9], in assay [10] and in assay [7] was “inactive” throughout. Moreover, the Potency in assay [11] is 8.2 µM (active).
Consider `C[C@H](NC(=O)/C(C#N)=C/c1ccc(O)c(O)c1)c1ccccc1`, for which, in assay [1], the compound was classed as inactive. In addition, the Potency entry in assay [3], in [5] and in assay [7] was “inactive” each time.
For `CNc1ncnc2c1ncn2[C@H]1C[C@H](OP(=O)(O)O)[C@@H](COP(=O)(O)O)O1`, the compound was called inactive in assay [1]. For the same compound, the Potency entry in assay [2], in [3], in [5] and in assay [7] was “inactive” in each case.
As to `CC[C@@H]1Cc2cc(O)ccc2C2=C1c1ccc(O)cc1C[C@H]2CC`, the compound was classed as inactive in [1]. Also, the Potency result in assay [2], in assay [3], in assay [5] and in assay [6] was “inactive” each time. For the same compound, the Potency in assay [7] was 5.01 µM (active).
On to `NC1(C(=O)O)CCc2cc(C(=O)O)ccc21` (configuration not stated), for which, in [1], the compound was called inactive. In addition, the Potency entry in assay [2], in [3], in assay [6] and in assay [7] was “inactive” each time.
As to `CCCCCCCCCCCCCCCCCCOC[C@H](COP(=O)([O-])OCC[N+](C)(C)C)OC`, the Potency entry in assay [2], in assay [3], in assay [5] and in assay [7] was “inactive” in each case.
